Inhibition data for 23 compounds are collected here from ChEMBL document CHEMBL4296182, “CO-ADD screening of NIH NCI Diversity Set V”.

For part of these data: Measured potencies and affinities stand elsewhere.

The test system of one assay is Staphylococcus aureus. In words: Antibacterial activity against Staphylococcus aureus MRSA ATCC 43300 (CO-ADD:GP_020); MIC in CAMBH media using NBS plates, by Resazurin F(560/590). In kind it is functional. The conditions noted are these: Concentration 20 uM, ASSAY_TEST Inhibition of Bacterial Growth, detection method Resazurin, Fluorescence (ex560/em590), MEDIA CAMHB, plate type 384well, CORNING #3640, time 18 hr. On the technique in general: The colour change of resazurin is a common sign of viable cells or microbes.

The subject of the next assay is Acinetobacter baumannii. In words: Antibacterial activity against Acinetobacter baumannii ATCC 19606 (CO-ADD:GN_034); MIC in CAMBH media using NBS plates, by Resazurin F(560/590). In kind it is functional. The conditions noted are these: Concentration 20 uM, ASSAY_TEST Inhibition of Bacterial Growth, detection method Resazurin, Fluorescence (ex560/em590), MEDIA CAMHB, plate type 384well, CORNING #3640, time 18 hr.

The subject of a further assay is Escherichia coli. Nature of the assay: Antibacterial activity against Escherichia coli ATCC 25922 (CO-ADD:GN_001); MIC in CAMBH media using NBS plates, by Resazurin F(560/590). It is filed as functional. The following applies: Concentration 20 uM, ASSAY_TEST Inhibition of Bacterial Growth, detection method Resazurin, Fluorescence (ex560/em590), MEDIA CAMHB, plate type 384well, CORNING #3640, time 18 hr.

The subject of the next assay is Klebsiella pneumoniae. The conditions noted are these: Concentration 20 uM; ASSAY_TEST Inhibition of Bacterial Growth; detection method Absorption (OD600); MEDIA CAMHB; plate type 384well; NBS; CORNING #3640; time 18 hr.
The next assay concerns Candida albicans. The following applies: 20 µM.
The next assay has as its system Cryptococcus neoformans. The conditions noted are these: Concentration 20 uM; ASSAY_TEST Inhibition of Fungal Growth; detection method Resazurin; Absorption (OD600-OD570); plate type 384well; NBS; CORNING #3640.

One may read the Inhibition as the relative decrease from the control value, in per cent. Regarding `Cn1ncc2c(Nc3ccccc3Cl)nc(Cl)nc21`, the Inhibition in the assay on Staphylococcus aureus was 11.91%; in the assay on Acinetobacter baumannii it was 12.64%; in the assay on Escherichia coli it was 1.79%; in the assay on Klebsiella pneumoniae it was 7.78%; with Candida albicans, 7.2%; with Cryptococcus neoformans, -6.78%.

Consider `CC1=CC(=O)Nc2cncnc2N1`, for which the Inhibition with Staphylococcus aureus was 4.06%; with Acinetobacter baumannii it was -8.47%; in the assay on Escherichia coli it was 8.98%; in the assay on Klebsiella pneumoniae it was 13.83%; in the assay with Candida albicans, 0.16%; in the assay with Cryptococcus neoformans, 0.91%.

Regarding `C=CCSC(CC)(CC)C(N)=O`, the Inhibition in the assay on Staphylococcus aureus was 1.95%; in the assay on Acinetobacter baumannii, -2.06%; in the assay with Escherichia coli it was -8.58%; with Klebsiella pneumoniae, 10.13%; in the assay on Candida albicans it was 1.53%; in the assay on Cryptococcus neoformans, 7.21%.

For `O=C(/C=C/c1cccnc1)/C=C/c1cccnc1`, the Inhibition is 16.75% with Staphylococcus aureus; 4.07% in the assay on Acinetobacter baumannii; 0.92% in the assay on Escherichia coli; 20.07% with Klebsiella pneumoniae; 31.4% with Candida albicans; -2.05% in the assay on Cryptococcus neoformans.

Turning to `CCOC(=O)Nc1ccc2nc(Sc3ccc(Cl)cc3)sc2c1`, the Inhibition in the assay on Staphylococcus aureus was 12.84%; with Acinetobacter baumannii, 1.81%; in the assay with Escherichia coli it was -1.5%; with Klebsiella pneumoniae, 17.17%; with Candida albicans, 10.2%; with Cryptococcus neoformans, -3.93%.

As for `C#CCSc1nc(-c2ccco2)n[nH]1`, the Inhibition is 6.25% in the assay with Staphylococcus aureus; 16.42% in the assay on Acinetobacter baumannii; -3.2% with Escherichia coli; 9.41% with Klebsiella pneumoniae; 3.4% in the assay with Candida albicans; -6.15% with Cryptococcus neoformans.

In the case of `CCOC(CNCc1cc(C)c2[nH]c3ccccc3c2c1C)OCC`, the Inhibition with Staphylococcus aureus is 11.65%; with Acinetobacter baumannii, -1.22%; in the assay with Escherichia coli, 3.76%; with Klebsiella pneumoniae, 8.4%; with Candida albicans it was 1.3%; in the assay on Cryptococcus neoformans, -11.65%.

Turning to `CCCCN1C(=O)CC2CCOC21C` (stereo not drawn), the Inhibition was 9.16% in the assay with Staphylococcus aureus; -12.54% in the assay with Acinetobacter baumannii; 6.99% in the assay on Escherichia coli; 9.62% in the assay on Klebsiella pneumoniae; 10.6% in the assay on Candida albicans; -12.41% in the assay on Cryptococcus neoformans.

On to `CC1=CC(=O)C(/C(C)=N/c2ccccc2Cl)C(=O)O1` (stereo not drawn), for which the Inhibition is 7.59% in the assay on Staphylococcus aureus; 14.34% with Acinetobacter baumannii; -12.7% in the assay on Escherichia coli; 12.66% with Klebsiella pneumoniae; 20.8% in the assay with Candida albicans; 0.4% in the assay with Cryptococcus neoformans.

Consider `CCOC(=O)c1nc(O)c2c3c(sc2n1)CCCC3`, for which the Inhibition was 16.28% in the assay on Staphylococcus aureus; -13.3% in the assay with Acinetobacter baumannii; 15.58% with Escherichia coli; 5.02% with Klebsiella pneumoniae; 10% with Candida albicans; -8.42% in the assay on Cryptococcus neoformans.

For the compound `C/C(=N\O)[C@H]1CC[C@H]2[C@@H]3CC[C@@H]4C/C(=N/O)CC[C@]4(C)[C@H]3[C@@](C)(O)C[C@]12C`, the Inhibition in the assay with Staphylococcus aureus was 13.92%; in the assay on Acinetobacter baumannii, 2.13%; in the assay with Escherichia coli it was 6.69%; in the assay on Klebsiella pneumoniae it was 4.28%; in the assay on Candida albicans it was 2.6%; in the assay with Cryptococcus neoformans, -11.49%.

With `Cc1cccnc1NC(=O)c1csnn1`, the Inhibition in the assay on Staphylococcus aureus is 5.73%; in the assay with Acinetobacter baumannii, -12.69%; with Escherichia coli it was 4.7%; in the assay on Klebsiella pneumoniae it was 9.01%; in the assay on Candida albicans, -1.09%; in the assay with Cryptococcus neoformans it was -4.1%.

In the case of `C=CCSc1n[nH]c(-c2cccs2)n1`, the Inhibition is 7.65% with Staphylococcus aureus; 11.99% in the assay on Acinetobacter baumannii; 1.25% in the assay with Escherichia coli; 19.42% with Klebsiella pneumoniae; 2.69% in the assay with Candida albicans; -4.46% in the assay on Cryptococcus neoformans.

Regarding `C[C@@]1(c2ccccc2)O[C@@H]2C[C@H]3[C@@H]4CCC5=CC(=O)C=C[C@]5(C)[C@@]4(F)[C@@H](O)C[C@]3(C)[C@]2(C(=O)CO)O1` [AMCINAFIDE], the Inhibition is 5.72% in the assay on Staphylococcus aureus; -8.64% in the assay with Acinetobacter baumannii; 8.97% in the assay with Escherichia coli; 3.86% in the assay with Klebsiella pneumoniae; 4.92% in the assay with Candida albicans; -9.65% in the assay on Cryptococcus neoformans.

For the compound `O=C(OCC(O)COC(=O)c1cccnc1)c1cccnc1`, the Inhibition was 6.08% in the assay on Staphylococcus aureus; 10.73% in the assay on Acinetobacter baumannii; 2.79% in the assay with Escherichia coli; 3.04% with Klebsiella pneumoniae; 1.84% in the assay with Candida albicans; -7.06% in the assay on Cryptococcus neoformans.

Turning to `COc1ccc2c(c1)CCCN2C(=N)Nc1ccc(Cl)cc1`, the Inhibition was -10.2% with Staphylococcus aureus; 2.99% with Acinetobacter baumannii; -14.68% in the assay on Escherichia coli; 7.66% in the assay on Klebsiella pneumoniae; 3.95% in the assay with Candida albicans; 6.87% with Cryptococcus neoformans.

Consider `CN1CCC(=C(c2ccc(Cl)cc2)c2ccccn2)CC1.O=C(O)/C=C\C(=O)O` [CYCLIRAMINE MALEATE], for which the Inhibition is 6.43% in the assay on Staphylococcus aureus; -10.18% in the assay with Acinetobacter baumannii; 9.66% in the assay on Escherichia coli; 13.03% in the assay with Klebsiella pneumoniae; 1.65% with Candida albicans; -5.61% with Cryptococcus neoformans.

Take `NC(=O)Nc1n[nH]c(-c2ccccc2)n1`: the Inhibition in the assay on Staphylococcus aureus was -5.91%; in the assay with Acinetobacter baumannii, -11.11%; in the assay with Escherichia coli, -7.81%; in the assay on Klebsiella pneumoniae it was 2.72%; with Candida albicans, 1.88%; with Cryptococcus neoformans it was 1.04%.

Take `O=C(/C=C/c1ccccc1)CC(c1ccccc1)N1CCOCC1` (stereo not drawn): the Inhibition is 13.93% in the assay with Staphylococcus aureus; 0.36% in the assay on Acinetobacter baumannii; -4.09% in the assay with Escherichia coli; 21.53% in the assay with Klebsiella pneumoniae; 12.7% in the assay on Candida albicans; -9.56% in the assay on Cryptococcus neoformans.

As to `Cc1c(O)cnc2nn(-c3ccccc3)c(=N)n12`, the Inhibition in the assay with Staphylococcus aureus was 11.23%; with Acinetobacter baumannii, 10.25%; in the assay on Escherichia coli, 2.75%; in the assay with Klebsiella pneumoniae, 9.94%; with Candida albicans it was 3.98%; with Cryptococcus neoformans, -5.13%.

As for `N#C/C(=C\c1c[nH]c2ccccc12)C(N)=O`, the Inhibition was 13.33% in the assay on Staphylococcus aureus; 12.56% in the assay with Acinetobacter baumannii; 0.03% in the assay on Escherichia coli; 10.43% in the assay on Klebsiella pneumoniae; 4.53% with Candida albicans; -10.69% in the assay with Cryptococcus neoformans.

Turning to `NC(=O)c1ccc2c(c1)S(=O)(=O)c1ccccc1C2=O`, the Inhibition was 12.96% in the assay on Staphylococcus aureus; -8.12% in the assay on Acinetobacter baumannii; -3.77% in the assay on Escherichia coli; 24.13% with Klebsiella pneumoniae; 1.19% with Candida albicans; -8.66% in the assay with Cryptococcus neoformans.

For the compound `Clc1ccccc1-c1nc(-c2ccncc2)no1` [PIFEXOLE], the Inhibition was 2.18% in the assay with Staphylococcus aureus; -11.63% in the assay on Acinetobacter baumannii; 7% with Escherichia coli; 9.18% with Klebsiella pneumoniae; 12.7% in the assay with Candida albicans; -16.63% with Cryptococcus neoformans.
